In the supplement of paper PMC12067093, “Discovery and optimisation of a covalent ligand for TRIM25 and its application to targeted protein ubiquitination” (Chemical Science, 2025):
Of roughly 21,000 targets only a part is listed; those with the largest changes were picked by preference.

Compound: Cc1cc(ccc1-c1ccccc1)C(=O)N1CCCN(CC1)C(=O)CCl [compound 10]
Assay: probe-labelled cysteine peptide fold change vs DMSO (competition) (log2 fold change); higher = less target engagement (more negative = stronger competition)
Details: THP-1, incubation time: 4 h
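Further: competitive profiling in live THP-1 cells: cysteine peptides tagged with an iodoacetamide desthiobiotin (IA-DTB) probe, intensity after compound treatment relative to DMSO-treated cells.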

XPO4_Q9C0E2_492_IAAEHCIPLLTSLLEER (UniProt Q9C0E2)
probe-labelled cysteine peptide fold change (10 µM): 0.012 | probe-labelled cysteine peptide fold change (50 µM): 0.2

ZW10_O43264_650_LGIVWQDVLPVNIYCK (UniProt O43264)
probe-labelled cysteine peptide fold change (10 µM): 0.139 | probe-labelled cysteine peptide fold change (50 µM): 0.206

ZC3HAV1_Q7Z2W4_168_QQICNQQPPCSR (UniProt Q7Z2W4)
probe-labelled cysteine peptide fold change (10 µM): 0.0782 | probe-labelled cysteine peptide fold change (50 µM): -0.158

ZNF451_Q9Y4E5_150_TGTINCGTK (UniProt Q9Y4E5)
probe-labelled cysteine peptide fold change (10 µM): -0.175 | probe-labelled cysteine peptide fold change (50 µM): -1.18

WDFY4_Q6ZS81_2226_TEDFVSCIENYR (UniProt Q6ZS81)
probe-labelled cysteine peptide fold change (10 µM): -0.17 | probe-labelled cysteine peptide fold change (50 µM): -0.159

ZNF579_Q8NAF0_77_LSHSGLRPHACPLCPK (UniProt Q8NAF0)
probe-labelled cysteine peptide fold change (10 µM): 0.112 | probe-labelled cysteine peptide fold change (50 µM): -0.0195

ZNHIT6_Q9NWK9_171_FVGQCIK (UniProt Q9NWK9)
UniProt Q9NWK9, sequence (Q9NWK9 whole entry, looked up): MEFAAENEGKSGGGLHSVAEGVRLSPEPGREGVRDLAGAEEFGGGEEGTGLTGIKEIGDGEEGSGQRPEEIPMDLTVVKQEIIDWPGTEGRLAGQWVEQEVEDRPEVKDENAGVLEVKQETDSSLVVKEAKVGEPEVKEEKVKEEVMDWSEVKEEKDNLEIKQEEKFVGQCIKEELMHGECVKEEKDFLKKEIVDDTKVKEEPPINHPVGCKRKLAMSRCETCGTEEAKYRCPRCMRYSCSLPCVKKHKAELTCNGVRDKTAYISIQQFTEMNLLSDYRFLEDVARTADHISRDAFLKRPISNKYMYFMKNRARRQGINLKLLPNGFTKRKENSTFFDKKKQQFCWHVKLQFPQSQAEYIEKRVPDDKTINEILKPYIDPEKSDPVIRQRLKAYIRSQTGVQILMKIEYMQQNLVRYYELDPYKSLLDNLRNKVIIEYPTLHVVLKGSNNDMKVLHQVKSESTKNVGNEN
probe-labelled cysteine peptide fold change (10 µM): -0.528 | probe-labelled cysteine peptide fold change (50 µM): -0.0997

WDR43_Q15061_291_LAVVCR (UniProt Q15061)
probe-labelled cysteine peptide fold change (10 µM): 0.0146 | probe-labelled cysteine peptide fold change (50 µM): 0.0317

YY1AP1_Q9H869_689_AHMNVDIACAVADGENAFQGLEPK (UniProt Q9H869)
probe-labelled cysteine peptide fold change (10 µM): -0.0161 | probe-labelled cysteine peptide fold change (50 µM): 0.141

WDR5_P61964_205_IWDTASGQCLK (UniProt P61964)
probe-labelled cysteine peptide fold change (10 µM): 0.16 | probe-labelled cysteine peptide fold change (50 µM): 0.0228

WDR3_Q9UNX4_183_WWDLDTQHCFK (UniProt Q9UNX4)
UniProt Q9UNX4, sequence (Q9UNX4 whole entry, looked up): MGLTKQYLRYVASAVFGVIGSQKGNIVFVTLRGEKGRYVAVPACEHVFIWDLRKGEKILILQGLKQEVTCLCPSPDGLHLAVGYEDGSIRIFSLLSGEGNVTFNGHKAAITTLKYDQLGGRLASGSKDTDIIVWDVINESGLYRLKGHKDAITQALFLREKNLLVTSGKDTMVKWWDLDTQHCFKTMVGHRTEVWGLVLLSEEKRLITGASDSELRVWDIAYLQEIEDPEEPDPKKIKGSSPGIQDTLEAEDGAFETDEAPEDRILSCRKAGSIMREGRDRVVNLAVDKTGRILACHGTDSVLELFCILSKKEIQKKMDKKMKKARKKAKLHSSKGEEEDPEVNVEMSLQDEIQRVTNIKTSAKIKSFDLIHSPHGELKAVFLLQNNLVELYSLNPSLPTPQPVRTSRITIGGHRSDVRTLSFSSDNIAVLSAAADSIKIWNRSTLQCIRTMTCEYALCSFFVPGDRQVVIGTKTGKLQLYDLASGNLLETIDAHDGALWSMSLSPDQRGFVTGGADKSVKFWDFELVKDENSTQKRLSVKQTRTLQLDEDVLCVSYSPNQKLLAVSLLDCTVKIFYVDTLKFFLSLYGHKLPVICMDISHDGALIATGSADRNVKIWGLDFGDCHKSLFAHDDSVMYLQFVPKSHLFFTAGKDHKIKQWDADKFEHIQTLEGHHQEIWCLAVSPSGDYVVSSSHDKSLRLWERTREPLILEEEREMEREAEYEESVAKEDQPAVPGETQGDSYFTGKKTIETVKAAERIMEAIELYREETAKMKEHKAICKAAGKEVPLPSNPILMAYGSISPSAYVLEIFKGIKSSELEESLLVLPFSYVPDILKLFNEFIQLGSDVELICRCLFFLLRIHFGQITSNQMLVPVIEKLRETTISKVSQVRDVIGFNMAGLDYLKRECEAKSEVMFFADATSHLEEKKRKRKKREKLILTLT
probe-labelled cysteine peptide fold change (10 µM): 0.0656 | probe-labelled cysteine peptide fold change (50 µM): 0.271

ZZEF1_O43149_728_DTEESVCGATLLLR (UniProt O43149)
UniProt O43149, sequence (O43149 whole entry, looked up): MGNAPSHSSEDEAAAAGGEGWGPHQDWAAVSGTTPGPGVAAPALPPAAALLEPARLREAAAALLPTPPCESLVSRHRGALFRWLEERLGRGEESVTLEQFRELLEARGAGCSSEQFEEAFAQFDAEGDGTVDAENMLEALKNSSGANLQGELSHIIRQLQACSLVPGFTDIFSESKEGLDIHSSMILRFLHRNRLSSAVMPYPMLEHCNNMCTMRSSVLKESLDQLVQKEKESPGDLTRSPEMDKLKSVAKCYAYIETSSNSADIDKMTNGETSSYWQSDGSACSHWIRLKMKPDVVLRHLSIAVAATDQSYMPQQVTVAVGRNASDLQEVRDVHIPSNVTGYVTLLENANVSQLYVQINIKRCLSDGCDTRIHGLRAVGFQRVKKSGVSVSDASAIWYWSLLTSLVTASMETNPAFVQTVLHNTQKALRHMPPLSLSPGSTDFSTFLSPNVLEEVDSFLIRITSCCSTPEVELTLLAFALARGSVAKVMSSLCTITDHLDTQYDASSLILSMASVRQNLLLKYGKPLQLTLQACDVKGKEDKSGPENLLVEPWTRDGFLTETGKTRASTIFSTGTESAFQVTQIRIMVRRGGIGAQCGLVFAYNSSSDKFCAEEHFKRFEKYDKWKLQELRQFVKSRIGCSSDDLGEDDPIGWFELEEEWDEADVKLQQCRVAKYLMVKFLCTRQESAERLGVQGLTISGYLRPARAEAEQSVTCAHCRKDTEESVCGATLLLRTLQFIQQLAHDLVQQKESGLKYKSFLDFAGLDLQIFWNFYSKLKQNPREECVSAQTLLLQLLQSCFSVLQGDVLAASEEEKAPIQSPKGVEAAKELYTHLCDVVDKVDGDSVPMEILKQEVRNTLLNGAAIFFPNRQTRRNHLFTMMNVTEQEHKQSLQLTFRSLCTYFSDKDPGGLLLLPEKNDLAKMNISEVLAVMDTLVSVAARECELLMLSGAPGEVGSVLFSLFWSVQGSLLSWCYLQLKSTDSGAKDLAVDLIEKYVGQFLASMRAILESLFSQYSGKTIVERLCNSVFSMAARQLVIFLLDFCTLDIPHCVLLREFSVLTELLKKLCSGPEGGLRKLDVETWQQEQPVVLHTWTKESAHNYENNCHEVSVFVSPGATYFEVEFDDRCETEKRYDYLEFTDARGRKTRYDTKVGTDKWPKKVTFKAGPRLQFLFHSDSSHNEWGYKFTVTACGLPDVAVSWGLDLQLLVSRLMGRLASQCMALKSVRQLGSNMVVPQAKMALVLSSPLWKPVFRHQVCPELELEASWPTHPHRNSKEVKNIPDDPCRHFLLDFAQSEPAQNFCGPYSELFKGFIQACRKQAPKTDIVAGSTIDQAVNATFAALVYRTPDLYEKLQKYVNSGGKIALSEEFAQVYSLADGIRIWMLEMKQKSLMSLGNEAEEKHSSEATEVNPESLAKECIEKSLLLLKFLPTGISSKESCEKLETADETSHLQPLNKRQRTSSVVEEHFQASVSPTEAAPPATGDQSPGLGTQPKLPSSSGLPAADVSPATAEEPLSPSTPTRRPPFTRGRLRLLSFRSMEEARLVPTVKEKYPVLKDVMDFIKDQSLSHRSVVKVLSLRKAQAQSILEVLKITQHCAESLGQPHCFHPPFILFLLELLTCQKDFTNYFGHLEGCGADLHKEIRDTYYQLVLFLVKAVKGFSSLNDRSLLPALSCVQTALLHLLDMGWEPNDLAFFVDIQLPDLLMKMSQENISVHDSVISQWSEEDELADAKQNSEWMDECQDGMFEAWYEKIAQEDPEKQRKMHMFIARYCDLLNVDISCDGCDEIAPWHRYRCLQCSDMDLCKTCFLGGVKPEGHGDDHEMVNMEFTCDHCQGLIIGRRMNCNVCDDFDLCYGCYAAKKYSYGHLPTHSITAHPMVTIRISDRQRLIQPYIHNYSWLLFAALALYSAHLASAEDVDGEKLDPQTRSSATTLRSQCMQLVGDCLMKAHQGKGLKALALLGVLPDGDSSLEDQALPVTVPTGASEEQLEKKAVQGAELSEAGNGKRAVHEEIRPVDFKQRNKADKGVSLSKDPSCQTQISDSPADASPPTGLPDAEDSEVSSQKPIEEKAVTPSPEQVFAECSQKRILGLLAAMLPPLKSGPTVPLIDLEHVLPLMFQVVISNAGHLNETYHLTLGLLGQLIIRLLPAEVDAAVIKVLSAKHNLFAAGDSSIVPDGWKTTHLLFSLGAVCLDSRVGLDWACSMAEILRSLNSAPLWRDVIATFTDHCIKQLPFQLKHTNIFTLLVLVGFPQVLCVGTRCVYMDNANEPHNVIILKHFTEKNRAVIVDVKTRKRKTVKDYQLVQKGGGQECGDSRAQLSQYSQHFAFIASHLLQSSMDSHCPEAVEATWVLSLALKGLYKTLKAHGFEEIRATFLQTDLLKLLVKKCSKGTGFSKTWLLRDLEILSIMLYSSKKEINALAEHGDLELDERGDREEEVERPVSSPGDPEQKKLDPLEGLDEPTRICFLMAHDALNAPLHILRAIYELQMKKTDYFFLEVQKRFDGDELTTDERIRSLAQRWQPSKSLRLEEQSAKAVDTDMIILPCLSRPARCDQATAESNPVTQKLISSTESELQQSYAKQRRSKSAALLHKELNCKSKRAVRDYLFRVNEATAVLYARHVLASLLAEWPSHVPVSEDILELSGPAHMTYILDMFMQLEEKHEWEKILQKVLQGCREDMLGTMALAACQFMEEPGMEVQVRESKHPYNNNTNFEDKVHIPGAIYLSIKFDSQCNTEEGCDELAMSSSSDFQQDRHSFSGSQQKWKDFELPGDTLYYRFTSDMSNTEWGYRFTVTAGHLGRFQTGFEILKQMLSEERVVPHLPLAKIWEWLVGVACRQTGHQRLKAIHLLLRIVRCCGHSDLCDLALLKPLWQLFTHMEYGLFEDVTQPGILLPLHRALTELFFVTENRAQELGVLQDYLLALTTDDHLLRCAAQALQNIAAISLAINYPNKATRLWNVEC
probe-labelled cysteine peptide fold change (10 µM): -0.0306 | probe-labelled cysteine peptide fold change (50 µM): -0.17

ZMYND11_Q15326_126_CLSDEFR (UniProt Q15326)
probe-labelled cysteine peptide fold change (10 µM): -0.00978 | probe-labelled cysteine peptide fold change (50 µM): 0.0128

WDR6_Q9NNW5_830_LACHVMHLSSHR (UniProt Q9NNW5)
probe-labelled cysteine peptide fold change (10 µM): 0.144 | probe-labelled cysteine peptide fold change (50 µM): 0.0864

ZNF330_Q9Y3S2_120+122_CLSTHACACPLTDAECVECER (UniProt Q9Y3S2)
probe-labelled cysteine peptide fold change (10 µM): 0.16 | probe-labelled cysteine peptide fold change (50 µM): -0.138

YWHAZ_P63104_94_DICNDVLSLLEK (UniProt P63104)
UniProt P63104, sequence (P63104 whole entry, looked up): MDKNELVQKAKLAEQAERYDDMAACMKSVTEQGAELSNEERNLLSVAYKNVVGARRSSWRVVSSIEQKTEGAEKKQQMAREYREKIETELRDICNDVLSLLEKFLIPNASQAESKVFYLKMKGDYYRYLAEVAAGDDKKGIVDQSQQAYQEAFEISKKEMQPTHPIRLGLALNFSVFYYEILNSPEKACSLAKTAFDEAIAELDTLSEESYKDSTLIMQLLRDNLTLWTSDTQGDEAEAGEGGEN
probe-labelled cysteine peptide fold change (10 µM): 0.233 | probe-labelled cysteine peptide fold change (50 µM): 0.309

XXYLT1_Q8NBI6_386_IYHGNCNTPIPED (UniProt Q8NBI6)
UniProt Q8NBI6, sequence (Q8NBI6 whole entry, looked up): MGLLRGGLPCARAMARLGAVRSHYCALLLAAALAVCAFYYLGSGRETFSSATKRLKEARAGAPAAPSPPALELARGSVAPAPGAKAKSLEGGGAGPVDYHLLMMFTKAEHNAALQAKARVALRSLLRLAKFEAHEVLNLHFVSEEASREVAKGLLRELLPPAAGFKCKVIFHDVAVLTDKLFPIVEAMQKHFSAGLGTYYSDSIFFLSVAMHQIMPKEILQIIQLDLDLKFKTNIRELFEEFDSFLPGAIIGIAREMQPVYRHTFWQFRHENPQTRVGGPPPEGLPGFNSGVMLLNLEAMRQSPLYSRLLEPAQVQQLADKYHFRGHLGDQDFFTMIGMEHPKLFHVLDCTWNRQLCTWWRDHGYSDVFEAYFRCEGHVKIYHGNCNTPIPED
probe-labelled cysteine peptide fold change (10 µM): -0.00561 | probe-labelled cysteine peptide fold change (50 µM): -0.0309

WDFY4_Q6ZS81_88_AWEHSVGIICFPSLQR (UniProt Q6ZS81)
probe-labelled cysteine peptide fold change (10 µM): -0.23 | probe-labelled cysteine peptide fold change (50 µM): 0.423

YAE1_Q9NRH1_143_SITPPSHVVDLLDSIEDMDLCHVVPAEK (UniProt Q9NRH1)
probe-labelled cysteine peptide fold change (10 µM): -0.335 | probe-labelled cysteine peptide fold change (50 µM): 0.0421

ZYX_Q15942_467_AYHPHCFTCVVCAR (UniProt Q15942)
probe-labelled cysteine peptide fold change (10 µM): 0.229 | probe-labelled cysteine peptide fold change (50 µM): 0.194

ZW10_O43264_588_RLGTECFLAQMR (UniProt O43264)
probe-labelled cysteine peptide fold change (10 µM): 0.00573 | probe-labelled cysteine peptide fold change (50 µM): -0.0952

ZNF512B_Q96KM6_6_TDPFCVGGR (UniProt Q96KM6)
probe-labelled cysteine peptide fold change (10 µM): -0.0569 | probe-labelled cysteine peptide fold change (50 µM): 0.0733

WDR41_Q9HAD4_291_SNDISIHHFTCDEENVFAAVGR (UniProt Q9HAD4)
probe-labelled cysteine peptide fold change (10 µM): 0.135 | probe-labelled cysteine peptide fold change (50 µM): 0.418

ZNF516_Q92618_165_KGAEGSACAPGEAK (UniProt Q92618)
probe-labelled cysteine peptide fold change (10 µM): 0.0165 | probe-labelled cysteine peptide fold change (50 µM): -0.317

WNK1_Q9H4A3_1135_VVECQLETHNRK (UniProt Q9H4A3)
probe-labelled cysteine peptide fold change (10 µM): 0.208 | probe-labelled cysteine peptide fold change (50 µM): 0.14

WDR44_Q5JSH3_701_LITAANFCQNGK (UniProt Q5JSH3)
probe-labelled cysteine peptide fold change (10 µM): -0.0485 | probe-labelled cysteine peptide fold change (50 µM): 0.165

WIPI2_Q9Y4P8_430_LAYTDDLGAVGGACLEDEASALRLDEDSEHPPMILR (UniProt Q9Y4P8)
probe-labelled cysteine peptide fold change (10 µM): -0.352 | probe-labelled cysteine peptide fold change (50 µM): -0.0492

WRN_Q14191_1367_HGPDSGLQPSCDVNK (UniProt Q14191)
probe-labelled cysteine peptide fold change (10 µM): -0.126 | probe-labelled cysteine peptide fold change (50 µM): -0.11
